Measurements reported in the supplement of paper PMC10849652.
About 7,900 targets were measured; listed, in parts, are those with a hit and a random draw of the rest. About 0.6% of all pairs of compound and target were hits.

How the values were obtained:
Assay in all cases: log2 fold change, soluble protein after heating vs DMSO (PISA); higher = thermal stabilisation; K562 cells, 10 uM, 30 min; active = over 0.2 and 3.5 SD of the protein, either way, in both replicates (recomputed)
[1] = compound: CC1=C(C=C(C=C1)NC(=O)C2=CC(=CC=C2)C(C)(C)C#N)NC3=CC4=C(C=C3)N=CN(C4=O)C
How it was run: (§1)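 For each measurement, 10 μM compound was applied for 30 min to K562 cells at 2×10^6 cells/mL. Aliquots were heated for 3 min across 48°C-58°C, pooled, and extracted in PBS with 0.5% NP-40 at 4°C; the supernatant after 21,000xg for 90 min was soluble protein. This was quantified by TMTpro 16plex LC-MS/MS with channel sums equalised, and thermal stability was reported relative to control samples from duplicates, on a log2 fold-change scale.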

[2] = compound: CC1=C(C=C(C=C1)NC(=O)C2=CC(=CC=C2)N(C)C)NC(=O)C3=CC=C(C=C3)O
How it was run: as §1

[3] = compound: CC1=CC=C(C=C1)SC2=C3C=C(SC3=CN=C2)C(=O)N
How it was run: as §1

[4] = compound: CC1=NC(=CC=C1)C2=C(N=C(N2)C(C)(C)C)C3=CC4=NC=CN=C4C=C3
How it was run: as §1

[5] = compound: CCCCN(Cc1ccc(C(=O)NO)cc1)C(=O)Nc1ccccc1 [Nexturastat A]
How it was run: as §1

[6] = compound: CCCS(=O)(=O)Nc1ccc(F)c(C(=O)c2c[nH]c3ncc(-c4ccc(Cl)cc4)cc23)c1F [vemurafenib]
How it was run: as §1

[7] = compound: CCCS(=O)(=O)Nc1ccc(F)c(C(=O)c2c[nH]c3ncc(Cl)cc23)c1F
How it was run: as §1

[8] = compound: CCCc1cc(C)[nH]c(=O)c1CNC(=O)c1cc(-c2ccnc(N3CCN(C)CC3)c2)cc2c1cnn2C(C)C
How it was run: as §1

[9] = compound: CCN(CC)Cc1ccc2cc(COC(=O)Nc3ccc(C(=O)NO)cc3)ccc2c1 [givinostat]
How it was run: as §1

[10] = compound: CCN(CCCOc1ccc2c(Nc3cc(CC(=O)Nc4cccc(F)c4)[nH]n3)ncnc2c1)CCOP(=O)(O)O [barasertib]
How it was run: as §1

[11] = compound: CC[C@@H]1C(=O)N(C)c2cnc(Nc3ccc(C(=O)NC4CCN(C)CC4)cc3OC)nc2N1C1CCCC1
How it was run: as §1

[12] = compound: CC[C@@H]1C(=O)N(C)c2cnc(Nc3ccc(C(=O)N[C@H]4CC[C@H](N5CCN(CC6CC6)CC5)CC4)cc3OC)nc2N1C(C)C [volasertib]
How it was run: as §1

[13] = compound: CC[C@H](C)N1C=C(C2=C(C=C(C=C21)C3=CN=C(C=C3)N4CCNCC4)C(=O)NCC5=C(C=C(NC5=O)C)C)C
How it was run: as §1

[14] = compound: CC[C@H](C)[C@@H](C(=O)N[C@@H]([C@@H](C)O)C(=O)N[C@@H](CC(C)C)C(=O)[C@]1(CO1)C)NC(=O)[C@H]([C@@H](C)CC)N(C)C(=O)C [epoxomicin]
How it was run: as §1

[15] = compound: CCn1c(C(=O)N(C2CC2)C2CC2)cc2c3c(ncn3C)c(Nc3cc(C)n(C)n3)nc21
How it was run: as §1

[16] = compound: CCn1cc(-c2ccnc3[nH]c(-c4cccc(CN(C)C)c4)cc23)c(-c2ccc(NC(=O)N(C)C)cc2)n1
How it was run: as §1

[17] = compound: CN(C)CC(=O)Nc1ccc2[nH]c(=O)c3ccccc3c2c1
How it was run: as §1

[18] = compound: CN(CCOC1=CC=C(C=C1)C[C@H]2C(=O)NC(=O)S2)C3=CC=CC=N3 (racemic) [rosiglitazone]
How it was run: as §1

[19] = compound: CN1C2=C(C3=C1C(=O)N(N=C3)CC4=CC(=CC=C4)N)SC(=C2)S(=O)C
How it was run: as §1

[20] = compound: CN1CCC(CNc2ccc3ncc(-c4cccc(OC(F)(F)F)c4)n3n2)CC1
How it was run: as §1

Measured: log2 fold change

EED, A0A5F9ZI63
active: [8] -0.204
inactive: [1] 0.005 | [2] -0.067 | [3] -0.012 | [4] -0.019 | [5] 0.013 | [6] -0.02 | [7] 0.025 | [9] 0.082 | [10] -0.038 | [11] -0.052 | [12] -0.055 | [13] -0.159 | [14] -0.032 | [15] -0.001 | [16] 0.068 | [17] -0.099 | [18] 0.054 | [19] 0.045 | [20] 0.209

CTSH (UniProt P09668)
Chain of UniProt P09668 (P09668 whole entry, looked up): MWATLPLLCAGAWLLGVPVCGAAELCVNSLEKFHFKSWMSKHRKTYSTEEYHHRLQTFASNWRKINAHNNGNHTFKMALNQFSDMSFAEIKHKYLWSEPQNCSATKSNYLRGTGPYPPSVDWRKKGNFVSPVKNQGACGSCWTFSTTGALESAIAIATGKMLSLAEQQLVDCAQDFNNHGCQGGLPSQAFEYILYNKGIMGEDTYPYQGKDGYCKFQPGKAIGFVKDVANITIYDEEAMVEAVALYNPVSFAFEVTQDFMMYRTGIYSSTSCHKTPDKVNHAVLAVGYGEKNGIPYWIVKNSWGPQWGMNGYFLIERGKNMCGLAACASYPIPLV
active: [20] -0.295
inactive: [1] -0.007 | [2] 0.066 | [3] 0.013 | [4] 0.093 | [5] -0.047 | [6] 0.023 | [7] -0.034 | [8] 0.157 | [9] 0.003 | [10] -0.019 | [11] -0.087 | [12] -0.06 | [13] 0.008 | [14] -0.022 | [15] 0.03 | [16] 0.057 | [17] 0.001 | [18] 0.004 | [19] -0.008

FAM117A (UniProt Q9C073)
inactive: [1] 0.036 | [2] 0.013 | [3] -0.007 | [4] -0.034 | [5] 0.004 | [6] -0.023 | [7] -0.004 | [8] -0.001 | [9] 0.109 | [10] 0.053 | [11] 0.001 | [12] 0.129 | [13] 0.071 | [14] 0.091 | [15] 0.006 | [16] -0.025 | [17] 0.028 | [18] 0.015 | [19] -0.008 | [20] -0.182

FAM114A2 (UniProt Q9NRY5)
active: [20] -0.29
inactive: [1] 0.007 | [2] 0.03 | [3] 0.038 | [4] 0.022 | [5] -0.053 | [6] 0.001 | [7] 0.061 | [8] -0.058 | [9] -0.017 | [10] 0.01 | [11] -0.094 | [12] -0.136 | [13] 0.046 | [14] 0.052 | [15] -0.001 | [16] -0.059 | [17] 0.02 | [18] 0.049 | [19] -0.013

EEF1G isoform 2 (UniProt P26641)
Chain of UniProt P26641 (P26641 whole entry, looked up): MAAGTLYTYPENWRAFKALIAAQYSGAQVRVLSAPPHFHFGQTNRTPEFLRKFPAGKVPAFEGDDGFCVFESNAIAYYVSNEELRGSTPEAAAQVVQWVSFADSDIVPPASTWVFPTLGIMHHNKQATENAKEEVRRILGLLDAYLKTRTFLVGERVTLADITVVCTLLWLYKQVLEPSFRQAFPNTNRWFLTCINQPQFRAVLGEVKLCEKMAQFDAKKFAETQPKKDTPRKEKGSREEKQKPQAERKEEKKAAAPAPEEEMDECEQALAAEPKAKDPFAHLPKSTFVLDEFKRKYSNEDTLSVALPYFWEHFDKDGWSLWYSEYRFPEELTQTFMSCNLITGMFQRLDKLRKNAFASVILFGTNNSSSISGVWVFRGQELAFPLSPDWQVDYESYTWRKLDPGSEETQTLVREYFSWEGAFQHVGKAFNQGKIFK
inactive: [1] 0.035 | [2] -0.015 | [3] 0.014 | [4] 0.049 | [5] -0.062 | [6] 0.07 | [7] 0.101 | [8] 0.095 | [9] -0.013 | [10] 0.037 | [11] -0.164 | [13] 0.075 | [14] 0.008 | [15] -0.012 | [16] -0.005 | [17] 0.022 | [18] 0.005 | [19] 0.011 | [20] 0.016
active: [12] -0.364

EHD2 (UniProt Q9NZN4)
active: [12] -0.243
inactive: [1] -0.037 | [2] -0.026 | [3] -0.007 | [4] 0.059 | [5] 0.003 | [6] 0.029 | [7] 0.007 | [8] -0.024 | [9] 0.024 | [10] 0.03 | [11] -0.073 | [13] 0.027 | [14] 0.023 | [15] -0.029 | [16] -0.085 | [17] 0.007 | [18] 0.039 | [19] -0.045 | [20] -0.002

ESYT1 isoform 2 (UniProt Q9BSJ8)
Chain of UniProt Q9BSJ8 (Q9BSJ8 whole entry, looked up): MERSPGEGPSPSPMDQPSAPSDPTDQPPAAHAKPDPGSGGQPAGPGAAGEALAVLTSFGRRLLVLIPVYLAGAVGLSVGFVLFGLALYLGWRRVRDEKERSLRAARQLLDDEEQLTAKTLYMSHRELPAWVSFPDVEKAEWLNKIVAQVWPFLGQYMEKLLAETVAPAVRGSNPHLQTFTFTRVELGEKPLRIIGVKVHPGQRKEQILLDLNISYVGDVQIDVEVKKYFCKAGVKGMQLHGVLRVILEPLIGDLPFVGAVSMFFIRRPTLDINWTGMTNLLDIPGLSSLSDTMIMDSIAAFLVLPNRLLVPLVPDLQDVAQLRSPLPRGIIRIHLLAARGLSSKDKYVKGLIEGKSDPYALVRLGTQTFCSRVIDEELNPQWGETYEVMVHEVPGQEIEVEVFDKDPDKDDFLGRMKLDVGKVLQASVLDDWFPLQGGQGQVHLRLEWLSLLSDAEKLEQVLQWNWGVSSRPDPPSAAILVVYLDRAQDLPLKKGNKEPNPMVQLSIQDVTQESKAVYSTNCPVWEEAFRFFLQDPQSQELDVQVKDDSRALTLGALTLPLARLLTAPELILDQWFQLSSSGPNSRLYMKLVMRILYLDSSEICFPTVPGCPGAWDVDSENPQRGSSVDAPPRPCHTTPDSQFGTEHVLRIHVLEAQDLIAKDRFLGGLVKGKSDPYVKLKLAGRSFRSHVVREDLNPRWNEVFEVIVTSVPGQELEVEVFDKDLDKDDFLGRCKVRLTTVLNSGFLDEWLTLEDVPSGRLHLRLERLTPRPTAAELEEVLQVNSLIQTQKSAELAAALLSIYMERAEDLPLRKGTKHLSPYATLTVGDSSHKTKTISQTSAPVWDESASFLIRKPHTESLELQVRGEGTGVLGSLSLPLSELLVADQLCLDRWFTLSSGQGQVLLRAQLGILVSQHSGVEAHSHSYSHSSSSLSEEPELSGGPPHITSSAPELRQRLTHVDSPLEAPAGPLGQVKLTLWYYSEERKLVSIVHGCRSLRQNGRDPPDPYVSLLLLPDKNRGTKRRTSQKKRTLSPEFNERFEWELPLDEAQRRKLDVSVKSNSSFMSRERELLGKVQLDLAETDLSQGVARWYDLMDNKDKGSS
inactive: [1] 0.117 | [2] -0.052 | [3] -0.007 | [4] 0.003 | [5] 0.045 | [6] 0.01 | [7] 0.048 | [8] 0.148 | [9] 0.116 | [10] 0.046 | [11] 0.007 | [12] -0.37 | [13] 0.099 | [14] 0.026 | [15] -0.09 | [16] 0 | [17] 0.033 | [18] 0.045 | [19] 0.063 | [20] 0.115

EIF3J (UniProt O75822)
Chain of UniProt O75822 (O75822 whole entry, looked up): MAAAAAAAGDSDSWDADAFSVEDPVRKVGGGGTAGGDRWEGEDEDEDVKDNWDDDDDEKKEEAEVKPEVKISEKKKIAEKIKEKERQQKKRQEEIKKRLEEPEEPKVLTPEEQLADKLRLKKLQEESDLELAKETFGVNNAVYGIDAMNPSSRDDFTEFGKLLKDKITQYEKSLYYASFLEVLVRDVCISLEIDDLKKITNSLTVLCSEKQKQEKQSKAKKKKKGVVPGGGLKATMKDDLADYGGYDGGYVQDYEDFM
inactive: [1] 0.01 | [2] -0.026 | [3] -0.005 | [4] 0.039 | [5] -0.068 | [6] 0.05 | [7] -0.022 | [8] 0.004 | [9] 0.011 | [10] 0.046 | [11] -0.061 | [12] 0.005 | [13] 0.011 | [14] 0.055 | [15] 0 | [16] 0.001 | [17] -0.008 | [18] 0.019 | [19] -0.061 | [20] 0.226

CTSZ (UniProt Q9UBR2)
Chain of UniProt Q9UBR2 (Q9UBR2 whole entry, looked up): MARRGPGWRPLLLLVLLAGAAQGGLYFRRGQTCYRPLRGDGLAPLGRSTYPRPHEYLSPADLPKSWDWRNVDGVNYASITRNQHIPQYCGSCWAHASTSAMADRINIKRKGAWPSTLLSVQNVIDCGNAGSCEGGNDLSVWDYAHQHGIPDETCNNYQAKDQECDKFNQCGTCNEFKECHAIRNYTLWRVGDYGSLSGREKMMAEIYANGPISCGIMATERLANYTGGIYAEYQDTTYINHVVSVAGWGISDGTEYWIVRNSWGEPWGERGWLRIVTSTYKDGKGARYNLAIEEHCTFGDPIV
inactive: [1] -0.009 | [2] -0.004 | [3] 0.025 | [4] 0.002 | [5] -0.009 | [6] -0.026 | [7] -0.045 | [8] -0.017 | [9] 0.152 | [10] 0.027 | [13] -0.058 | [14] 0.02 | [15] 0.022 | [16] 0 | [17] -0.026 | [18] -0.028 | [19] -0.087
active: [11] -0.954 | [12] -1.54 | [20] -0.843

DAB2 (UniProt P98082)
Chain of UniProt P98082 (P98082 whole entry, looked up): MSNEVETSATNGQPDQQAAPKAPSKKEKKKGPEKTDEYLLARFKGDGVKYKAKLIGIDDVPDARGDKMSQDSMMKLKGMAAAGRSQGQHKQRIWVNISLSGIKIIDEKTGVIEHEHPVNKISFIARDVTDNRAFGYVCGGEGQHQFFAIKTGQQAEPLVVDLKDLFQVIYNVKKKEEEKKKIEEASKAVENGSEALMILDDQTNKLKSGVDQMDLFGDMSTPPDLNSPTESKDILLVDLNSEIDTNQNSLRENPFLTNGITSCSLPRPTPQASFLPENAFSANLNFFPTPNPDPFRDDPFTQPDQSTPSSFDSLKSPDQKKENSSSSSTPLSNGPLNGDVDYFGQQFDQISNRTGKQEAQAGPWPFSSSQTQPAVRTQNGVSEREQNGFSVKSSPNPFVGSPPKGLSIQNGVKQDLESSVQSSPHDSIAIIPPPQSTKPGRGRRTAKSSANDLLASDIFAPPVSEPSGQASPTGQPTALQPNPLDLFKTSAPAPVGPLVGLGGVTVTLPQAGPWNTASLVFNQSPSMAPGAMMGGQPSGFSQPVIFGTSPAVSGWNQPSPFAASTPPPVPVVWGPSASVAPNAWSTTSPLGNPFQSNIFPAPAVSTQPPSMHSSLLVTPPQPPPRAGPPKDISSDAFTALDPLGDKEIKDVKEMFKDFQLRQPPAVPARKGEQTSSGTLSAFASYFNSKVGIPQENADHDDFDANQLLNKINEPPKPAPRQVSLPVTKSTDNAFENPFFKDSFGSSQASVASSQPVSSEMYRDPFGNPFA
active: [12] -0.289
inactive: [1] 0.016 | [2] 0.015 | [3] -0.03 | [4] -0.046 | [5] 0.058 | [6] -0.033 | [7] 0.064 | [8] 0.036 | [9] 0.109 | [10] 0.072 | [11] -0.204 | [13] 0.042 | [14] -0.004 | [15] -0.014 | [16] 0.022 | [17] 0.132 | [18] 0.032 | [19] 0.032 | [20] -0.111

DPH5 isoform 5 (UniProt Q9H2P9)
Chain of UniProt Q9H2P9 (Q9H2P9 whole entry, looked up): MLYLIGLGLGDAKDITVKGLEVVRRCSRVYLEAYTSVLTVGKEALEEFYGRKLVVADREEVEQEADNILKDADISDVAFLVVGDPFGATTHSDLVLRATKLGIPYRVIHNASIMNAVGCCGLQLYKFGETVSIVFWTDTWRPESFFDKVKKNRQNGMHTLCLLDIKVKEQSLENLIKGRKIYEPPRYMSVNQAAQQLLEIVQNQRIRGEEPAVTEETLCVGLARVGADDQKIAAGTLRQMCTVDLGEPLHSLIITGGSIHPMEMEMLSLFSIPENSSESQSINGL
inactive: [1] 0.009 | [2] -0.01 | [3] 0.046 | [4] 0.042 | [5] -0.079 | [6] -0.041 | [7] 0.087 | [8] -0.045 | [9] -0.105 | [10] -0.006 | [11] 0.047 | [12] 0.08 | [13] -0.022 | [14] 0.049 | [15] -0.055 | [16] -0.018 | [17] -0.013 | [18] 0.013 | [19] -0.115 | [20] 0.034

DNAJC1 (UniProt Q96KC8)
inactive: [1] 0.027 | [2] 0 | [3] 0.014 | [4] 0.049 | [5] -0.079 | [6] -0.007 | [7] 0.037 | [8] -0.13 | [9] -0.013 | [10] 0.047 | [11] -0.097 | [12] -0.185 | [13] 0.024 | [14] 0.037 | [15] 0.008 | [16] 0.014 | [17] 0.002 | [18] 0.014 | [19] -0.01 | [20] -0.144

CYBA (UniProt P13498)
Chain of UniProt P13498 (P13498 whole entry, looked up): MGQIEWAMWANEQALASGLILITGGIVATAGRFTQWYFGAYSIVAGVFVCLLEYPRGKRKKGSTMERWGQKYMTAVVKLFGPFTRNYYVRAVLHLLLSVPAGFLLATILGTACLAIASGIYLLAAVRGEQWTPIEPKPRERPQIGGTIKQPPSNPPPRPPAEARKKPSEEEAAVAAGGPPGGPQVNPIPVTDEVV
inactive: [1] -0.017 | [2] 0.025 | [3] 0.041 | [4] -0.02 | [5] -0.033 | [6] 0 | [7] 0.008 | [8] -0.028 | [9] 0.007 | [10] -0.033 | [11] -0.091 | [12] -0.125 | [13] -0.026 | [14] 0.037 | [15] 0.047 | [16] 0.074 | [17] -0.02 | [18] 0.058 | [19] -0.064 | [20] -0.04

DBNL isoform 3 (UniProt Q9UJU6)
Chain of UniProt Q9UJU6 (Q9UJU6 whole entry, looked up): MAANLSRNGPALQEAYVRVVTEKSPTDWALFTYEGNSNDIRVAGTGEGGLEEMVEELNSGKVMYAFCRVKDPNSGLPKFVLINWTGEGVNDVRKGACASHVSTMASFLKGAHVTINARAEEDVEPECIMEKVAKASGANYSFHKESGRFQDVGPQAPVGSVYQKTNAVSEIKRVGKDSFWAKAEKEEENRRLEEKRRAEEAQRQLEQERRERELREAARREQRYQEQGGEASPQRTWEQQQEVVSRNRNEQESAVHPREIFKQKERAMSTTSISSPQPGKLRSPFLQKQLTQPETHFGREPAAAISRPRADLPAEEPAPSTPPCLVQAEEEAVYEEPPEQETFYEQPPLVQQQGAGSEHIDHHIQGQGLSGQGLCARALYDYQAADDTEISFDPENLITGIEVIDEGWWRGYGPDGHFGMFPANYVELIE
active: [12] -0.367
inactive: [1] -0.051 | [2] -0.019 | [3] 0.011 | [4] 0.113 | [5] -0.082 | [6] 0.07 | [7] 0.1 | [8] -0.006 | [9] 0.036 | [10] 0.045 | [11] -0.143 | [13] 0.031 | [14] 0.012 | [15] -0.046 | [16] 0.007 | [17] 0.011 | [18] 0.095 | [19] -0.075 | [20] -0.109

DNAJB12 (UniProt Q9NXW2)
Chain of UniProt Q9NXW2 (Q9NXW2 whole entry, looked up): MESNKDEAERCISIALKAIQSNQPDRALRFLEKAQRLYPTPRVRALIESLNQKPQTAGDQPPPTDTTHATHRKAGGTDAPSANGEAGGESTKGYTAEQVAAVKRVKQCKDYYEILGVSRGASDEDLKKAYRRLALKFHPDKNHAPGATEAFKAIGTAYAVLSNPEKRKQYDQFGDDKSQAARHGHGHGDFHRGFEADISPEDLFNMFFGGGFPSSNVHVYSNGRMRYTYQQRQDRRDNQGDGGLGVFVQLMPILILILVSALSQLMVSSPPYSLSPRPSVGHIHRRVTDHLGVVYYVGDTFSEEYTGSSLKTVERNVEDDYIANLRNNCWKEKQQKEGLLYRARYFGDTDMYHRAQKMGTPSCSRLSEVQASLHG
inactive: [1] -0.071 | [2] -0.017 | [3] -0.002 | [4] 0.017 | [5] 0.044 | [6] 0.008 | [7] 0.008 | [8] -0.069 | [9] 0.06 | [10] -0.001 | [11] -0.045 | [12] -0.123 | [13] -0.033 | [14] -0.003 | [15] -0.096 | [16] 0.024 | [17] 0.022 | [18] 0.023 | [19] 0.068 | [20] -0.081

EIF4A1 (UniProt P60842)
Chain of UniProt P60842 (P60842 whole entry, looked up): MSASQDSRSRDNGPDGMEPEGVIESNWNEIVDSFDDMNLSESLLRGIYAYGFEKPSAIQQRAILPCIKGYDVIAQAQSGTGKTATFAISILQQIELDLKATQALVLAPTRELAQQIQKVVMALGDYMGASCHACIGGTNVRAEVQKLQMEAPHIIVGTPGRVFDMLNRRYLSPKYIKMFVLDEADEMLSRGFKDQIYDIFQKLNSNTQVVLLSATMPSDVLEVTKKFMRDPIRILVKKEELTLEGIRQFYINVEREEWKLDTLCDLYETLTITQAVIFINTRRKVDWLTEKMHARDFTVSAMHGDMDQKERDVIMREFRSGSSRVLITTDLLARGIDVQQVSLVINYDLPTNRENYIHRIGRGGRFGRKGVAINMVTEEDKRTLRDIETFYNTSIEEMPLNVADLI
active: [12] -0.273
inactive: [1] 0.106 | [2] -0.017 | [3] 0.061 | [4] 0.049 | [5] -0.115 | [6] 0.055 | [7] 0.089 | [8] 0.151 | [9] 0.06 | [10] 0.026 | [11] -0.106 | [13] 0.079 | [14] 0.001 | [15] 0.001 | [16] -0.052 | [17] 0.047 | [18] 0.06 | [19] -0.046 | [20] -0.126
